# This is a sample that favours compounds with a hit; in the whole collection about 28% have one here.
# CYP2C9 act = human CYP2C9 activators, primary screen, biochemical, luminescence. Cytochrome P450 2C9 (Homo sapiens), P11712. recombinant CYP2C9, luciferin-H conversion; active compounds read high; factor 1 = untreated enzyme, 0 = blocked. activation factor at 5 µM. 96,000 compounds, 1.4% hits. AID 1024, 2008;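 active = activation factor of 2 or more for CYP2C9 at a 5 µM dose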;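 also: 0 = sulfaphenazole-blocked wells and 1 = vehicle-only wells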
# CYP2C19 act = human CYP2C19 activators, primary screen, biochemical, luminescence; Cytochrome P450 2C19 (Homo sapiens), P33261; 96,000 tested, under 10 active; activation factor at 5 µM; recombinant CYP2C19, luciferin-H EGE luminescence; active compounds read high; 0 = fully inhibited enzyme, 1 = untreated enzyme;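 active = activation factor of at least 2 at 5 µM in the primary screen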;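 also: 0 = wells with 2.5 mM tranylcypromine and 1 = vehicle-only wells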
# CYP2C9 inhib = blockers of cytochrome P450 2C9 activity – biochemical, luminescence, ADME assay, primary screen | P11712 | CYP2C9 Supersomes, luciferin-H conversion | inhibition, % at 5 µM | 96,000 compounds, 20% hits;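 active = blocking of liver enzyme CYP2C9 beyond about 50% at 5 µM, limit read from the data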
# Pyk2 oligo antag = antagonists of Pyk2 self-association, primary screen, Q293 cells, FERM NanoBiT luminescence, HTS. Protein-tyrosine kinase 2-beta (Homo sapiens), Q14289. active compounds read low. z-score (the deposit names both 25 µM and 10 µM). 99,000 compounds, 0.83% hits;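 active = Z-score of -3 or lower, scaled per plate to the spread of control and sample wells; inactive = z-score above -3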;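 also: negative z-score means lost luminescence so less FERM oligomerization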
# CYP2C19 inhib = blockers of cytochrome P450 2C19 activity – biochemical, luminescence, ADME assay, primary screen; P33261; CYP2C19 Supersomes, luciferin-H EGE luminescence, 30 min; inhibition, % at 5 µM; 96,000 compounds, 21% hits;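 active = CYP2C19 inhibition above a set limit at 5 µM in the primary screen, cut at about 50% in these data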;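 also: plate controls were negative control wells for no effect and 2.5 mM tranylcypromine positive control for full effect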
# The depositor's hits bear a star; x = not tested or not shown.
SMILES,CYP2C9 act,CYP2C19 act,CYP2C9 inhib,Pyk2 oligo antag,CYP2C19 inhib
O=C(Nc1ccc2c(c1)OCO2)C(c1ccccc1)N1CCN(C(=O)c2ccco2)CC1 (stereo not drawn),0,0.2,98*,-1.1,76*
O=C(c1ccccc1)c1nn(-c2ccccc2)c(=O)cc1C(F)(F)F,0.7,0.6,30,-0.8,42
O=C(O)C1Cc2ccccc2CN1C(=O)c1ccccc1 (stereo not drawn),1.1,1,-10,0.98,0
Cn1c(=O)cc(NCc2ccccc2)[nH]c1=O,1.1,1.2,-10,-0.17,-16
O=C(CSc1cn(Cc2ccccc2)c2ccccc12)Nc1nccs1,0,0,99*,x,96*
CCc1nnc(NC(=O)C2Cc3ccccc3C(=O)O2)s1 (stereo not drawn),0.5,1,49,x,4
CCOc1ccc(-n2cc(C(=O)N3CCC(C)CC3)c3cc(OC)c(OC)cc3c2=O)cc1,0.8,0.8,20,0.51,16
Cc1cc(C)cc(OCCCOc2cccc3cccnc23)c1,1.4,0.1,-42,-0.82,87*
CC(C)N1CC=C2C(C#N)=C(N)C(C#N)(C#N)C(c3ccccc3)C2C1 (stereo not drawn),1,1,4,-1.1,3
O=C(Nc1cc(C(F)(F)F)ccc1N1CCOCC1)c1ccc2ccccc2n1,0.4,0.7,60*,-1.2,31
N#Cc1c(N)sc(=S)c2c1CCN(Cc1ccccc1)C2,0.3,0.3,69*,x,74*
C/C(=N\NC(=O)c1cccc(Br)c1)c1ccc(Br)cc1,0.9,0.9,11,0.15,12
C=CCN(CC=C)S(=O)(=O)c1ncn[nH]1,0.9,0.9,10,0.52,9
CC(=O)NC1CC(C)(C)N(OC(C)=O)C(C)(C)C1,1,0.8,-3,0.27,18
CC1CN(Cc2cc(=O)[nH]c(C3CC3)n2)CC(C)O1 (stereo not drawn),1.1,0.9,-11,0.48,12
CCOC(=O)c1c(NC(=O)COC(=O)Cn2c(C(F)(F)F)nc3ccccc32)sc(C)c1C,0.6,1,36,0.11,-1
CCOP(=O)(OCC)c1nc(-c2cccc3ccccc23)oc1NCc1ccccc1,0.6,0.7,37,-0.95,30
Clc1cc(Br)ccc1OCCOCCOc1cccc2cccnc12,1.7,0.3,-71,-0.04,66*
CCOc1ccc(-n2nc3c(Cl)nnc(C)c3c2C)cc1,x,x,x,0.22,x
Cc1c(Cl)cccc1NC(=S)NNc1ncc(C(F)(F)F)cc1Cl,2.2*,0.1,-116,-1.1,91*
CC(C)CC(=O)Nc1ccccc1Oc1ccccc1,1,0.8,3,-0.34,25
O=C1C=C(NC2CC2)C2(CCCCC2)O1,0.9,0.9,5,1,6
CCC1(C)CC(CCNS(=O)(=O)c2ccc(C)cc2)(c2ccc(C)cc2)CCO1 (stereo not drawn),0.5,0.3,53*,-0.89,69*
O=C(c1cc(-c2cccs2)on1)N1CCN(c2ccccc2)CC1,0.3,0.4,72*,0.52,63*
Cc1cc(Cl)ccc1NC(=S)NCc1ccccc1,0.8,0.2,20,-0.21,77*
SMILES,CYP2C9 act,CYP2C19 act,CYP2C9 inhib,Pyk2 oligo antag,CYP2C19 inhib
COc1ccc(N(C)S(=O)(=O)c2c(C)[nH]c(=O)[nH]c2=O)c(OC)c1,0.7,1,32,1.4,4
O=C(NCCc1nc2ccccc2[nH]1)c1ccc(F)cc1,0.5,0.1,51*,1,88*
CN1CCCCCC1=NC1=C(C#N)CCCC1,1.1,0.8,-6,0.39,17
O=C(NC(=S)N(Cc1ccccc1)Cc1ccccc1)c1ccccc1F,0.5,0.8,53*,-0.9,22
CC(=O)c1cccc(NC(=O)C2CCN(S(=O)(=O)c3ccccc3)CC2)c1,0.9,0.3,8,0.51,68*
COc1ccc(CC(=O)Nc2nc(C)cs2)cc1OC,0.7,0.4,30,1.4,60*
COc1cc(NC(=O)Nc2cccc(Cl)c2)c(OC)cc1NC(=O)CN1CCCCC1,0.8,0.8,18,-0.1,16

# Source: PubChem
